Tests used:
Test in all cases: log2 ratio of Biotin-Ahx-Ub-VS probe labelling (fragment/DMSO); higher = less target engagement (more negative = stronger competition), active = hit call of the paper (q ≤ 0.05, log2 ratio ≤ -1)
Settings in all cases: compound concentration: 200 uM; treatment time: 3 h
USP19 = target: T1, USP19 (UniProt O94966)
T1 sequence (whole entry): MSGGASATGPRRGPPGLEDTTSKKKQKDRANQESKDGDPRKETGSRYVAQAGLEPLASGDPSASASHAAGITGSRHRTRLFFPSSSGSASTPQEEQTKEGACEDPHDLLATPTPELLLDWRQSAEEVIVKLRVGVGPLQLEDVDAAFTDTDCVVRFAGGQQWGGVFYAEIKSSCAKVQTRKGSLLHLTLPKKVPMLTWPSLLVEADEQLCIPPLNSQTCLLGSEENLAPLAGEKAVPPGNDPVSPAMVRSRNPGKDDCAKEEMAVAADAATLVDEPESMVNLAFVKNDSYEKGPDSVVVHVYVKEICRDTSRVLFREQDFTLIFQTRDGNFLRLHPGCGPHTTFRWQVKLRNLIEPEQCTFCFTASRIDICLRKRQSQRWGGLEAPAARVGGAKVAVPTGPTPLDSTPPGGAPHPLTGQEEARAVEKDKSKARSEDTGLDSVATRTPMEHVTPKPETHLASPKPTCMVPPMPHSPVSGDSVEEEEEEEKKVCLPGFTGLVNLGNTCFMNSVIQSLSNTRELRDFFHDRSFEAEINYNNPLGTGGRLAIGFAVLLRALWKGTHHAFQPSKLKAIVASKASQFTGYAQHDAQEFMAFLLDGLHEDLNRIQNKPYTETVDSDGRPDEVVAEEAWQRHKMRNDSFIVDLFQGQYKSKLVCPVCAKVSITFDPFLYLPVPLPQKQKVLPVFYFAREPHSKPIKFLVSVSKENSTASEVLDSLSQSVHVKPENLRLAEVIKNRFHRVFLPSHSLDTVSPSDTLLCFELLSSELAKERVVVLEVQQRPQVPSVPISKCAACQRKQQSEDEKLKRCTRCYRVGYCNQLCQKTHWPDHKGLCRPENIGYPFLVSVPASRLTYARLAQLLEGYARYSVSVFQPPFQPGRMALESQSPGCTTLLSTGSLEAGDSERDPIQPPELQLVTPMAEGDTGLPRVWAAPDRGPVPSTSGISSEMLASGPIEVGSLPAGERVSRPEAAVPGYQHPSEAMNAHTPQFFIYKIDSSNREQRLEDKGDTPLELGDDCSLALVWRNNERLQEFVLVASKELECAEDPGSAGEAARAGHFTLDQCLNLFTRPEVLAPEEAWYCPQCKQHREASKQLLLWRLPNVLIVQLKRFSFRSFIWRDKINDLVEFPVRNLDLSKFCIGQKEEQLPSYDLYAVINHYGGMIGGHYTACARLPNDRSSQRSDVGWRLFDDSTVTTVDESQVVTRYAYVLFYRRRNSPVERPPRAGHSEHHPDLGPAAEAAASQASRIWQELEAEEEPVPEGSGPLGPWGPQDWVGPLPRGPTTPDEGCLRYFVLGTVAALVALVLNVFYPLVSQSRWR
In short: (§1)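 Labelled DUBs from HEK293T lysate were NeutrAvidin-enriched, digested with LysC and trypsin, and run by diaPASEF LC-MS/MS. Before that, each 495 µg sample in Tris/CHAPS/IGEPAL buffer with protease inhibitors was treated in triplicate with fragment at 200 µM or vehicle for 3 h, then with Biotin-Ahx-Ub-VS at 0.5 µM final for 1 h. Values are average log2 ratios of fragment over vehicle by unpaired t-test, based on global-median-normalised Spectronaut label-free quantities from proteins with ≥2 unique peptides.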

USP22 = target: T2, USP22 (UniProt Q9UPT9)
T2 sequence (whole entry): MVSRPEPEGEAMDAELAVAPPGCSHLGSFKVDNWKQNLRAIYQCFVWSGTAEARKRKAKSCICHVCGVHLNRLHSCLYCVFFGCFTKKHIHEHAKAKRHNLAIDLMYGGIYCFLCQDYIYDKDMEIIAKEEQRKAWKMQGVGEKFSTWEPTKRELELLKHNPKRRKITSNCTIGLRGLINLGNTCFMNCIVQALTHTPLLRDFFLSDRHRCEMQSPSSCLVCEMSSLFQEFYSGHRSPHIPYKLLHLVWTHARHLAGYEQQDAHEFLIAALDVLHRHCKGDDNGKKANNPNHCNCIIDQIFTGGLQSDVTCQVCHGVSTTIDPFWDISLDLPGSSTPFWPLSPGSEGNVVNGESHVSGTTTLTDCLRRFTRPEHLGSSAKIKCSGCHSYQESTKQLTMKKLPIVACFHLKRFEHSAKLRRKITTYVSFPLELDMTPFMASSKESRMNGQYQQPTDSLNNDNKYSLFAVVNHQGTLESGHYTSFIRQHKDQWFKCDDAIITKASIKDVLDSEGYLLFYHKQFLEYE
In short: as §1

USP24 = USP24 (UniProt Q9UPU5)
USP24, sequence (Q9UPU5 whole entry): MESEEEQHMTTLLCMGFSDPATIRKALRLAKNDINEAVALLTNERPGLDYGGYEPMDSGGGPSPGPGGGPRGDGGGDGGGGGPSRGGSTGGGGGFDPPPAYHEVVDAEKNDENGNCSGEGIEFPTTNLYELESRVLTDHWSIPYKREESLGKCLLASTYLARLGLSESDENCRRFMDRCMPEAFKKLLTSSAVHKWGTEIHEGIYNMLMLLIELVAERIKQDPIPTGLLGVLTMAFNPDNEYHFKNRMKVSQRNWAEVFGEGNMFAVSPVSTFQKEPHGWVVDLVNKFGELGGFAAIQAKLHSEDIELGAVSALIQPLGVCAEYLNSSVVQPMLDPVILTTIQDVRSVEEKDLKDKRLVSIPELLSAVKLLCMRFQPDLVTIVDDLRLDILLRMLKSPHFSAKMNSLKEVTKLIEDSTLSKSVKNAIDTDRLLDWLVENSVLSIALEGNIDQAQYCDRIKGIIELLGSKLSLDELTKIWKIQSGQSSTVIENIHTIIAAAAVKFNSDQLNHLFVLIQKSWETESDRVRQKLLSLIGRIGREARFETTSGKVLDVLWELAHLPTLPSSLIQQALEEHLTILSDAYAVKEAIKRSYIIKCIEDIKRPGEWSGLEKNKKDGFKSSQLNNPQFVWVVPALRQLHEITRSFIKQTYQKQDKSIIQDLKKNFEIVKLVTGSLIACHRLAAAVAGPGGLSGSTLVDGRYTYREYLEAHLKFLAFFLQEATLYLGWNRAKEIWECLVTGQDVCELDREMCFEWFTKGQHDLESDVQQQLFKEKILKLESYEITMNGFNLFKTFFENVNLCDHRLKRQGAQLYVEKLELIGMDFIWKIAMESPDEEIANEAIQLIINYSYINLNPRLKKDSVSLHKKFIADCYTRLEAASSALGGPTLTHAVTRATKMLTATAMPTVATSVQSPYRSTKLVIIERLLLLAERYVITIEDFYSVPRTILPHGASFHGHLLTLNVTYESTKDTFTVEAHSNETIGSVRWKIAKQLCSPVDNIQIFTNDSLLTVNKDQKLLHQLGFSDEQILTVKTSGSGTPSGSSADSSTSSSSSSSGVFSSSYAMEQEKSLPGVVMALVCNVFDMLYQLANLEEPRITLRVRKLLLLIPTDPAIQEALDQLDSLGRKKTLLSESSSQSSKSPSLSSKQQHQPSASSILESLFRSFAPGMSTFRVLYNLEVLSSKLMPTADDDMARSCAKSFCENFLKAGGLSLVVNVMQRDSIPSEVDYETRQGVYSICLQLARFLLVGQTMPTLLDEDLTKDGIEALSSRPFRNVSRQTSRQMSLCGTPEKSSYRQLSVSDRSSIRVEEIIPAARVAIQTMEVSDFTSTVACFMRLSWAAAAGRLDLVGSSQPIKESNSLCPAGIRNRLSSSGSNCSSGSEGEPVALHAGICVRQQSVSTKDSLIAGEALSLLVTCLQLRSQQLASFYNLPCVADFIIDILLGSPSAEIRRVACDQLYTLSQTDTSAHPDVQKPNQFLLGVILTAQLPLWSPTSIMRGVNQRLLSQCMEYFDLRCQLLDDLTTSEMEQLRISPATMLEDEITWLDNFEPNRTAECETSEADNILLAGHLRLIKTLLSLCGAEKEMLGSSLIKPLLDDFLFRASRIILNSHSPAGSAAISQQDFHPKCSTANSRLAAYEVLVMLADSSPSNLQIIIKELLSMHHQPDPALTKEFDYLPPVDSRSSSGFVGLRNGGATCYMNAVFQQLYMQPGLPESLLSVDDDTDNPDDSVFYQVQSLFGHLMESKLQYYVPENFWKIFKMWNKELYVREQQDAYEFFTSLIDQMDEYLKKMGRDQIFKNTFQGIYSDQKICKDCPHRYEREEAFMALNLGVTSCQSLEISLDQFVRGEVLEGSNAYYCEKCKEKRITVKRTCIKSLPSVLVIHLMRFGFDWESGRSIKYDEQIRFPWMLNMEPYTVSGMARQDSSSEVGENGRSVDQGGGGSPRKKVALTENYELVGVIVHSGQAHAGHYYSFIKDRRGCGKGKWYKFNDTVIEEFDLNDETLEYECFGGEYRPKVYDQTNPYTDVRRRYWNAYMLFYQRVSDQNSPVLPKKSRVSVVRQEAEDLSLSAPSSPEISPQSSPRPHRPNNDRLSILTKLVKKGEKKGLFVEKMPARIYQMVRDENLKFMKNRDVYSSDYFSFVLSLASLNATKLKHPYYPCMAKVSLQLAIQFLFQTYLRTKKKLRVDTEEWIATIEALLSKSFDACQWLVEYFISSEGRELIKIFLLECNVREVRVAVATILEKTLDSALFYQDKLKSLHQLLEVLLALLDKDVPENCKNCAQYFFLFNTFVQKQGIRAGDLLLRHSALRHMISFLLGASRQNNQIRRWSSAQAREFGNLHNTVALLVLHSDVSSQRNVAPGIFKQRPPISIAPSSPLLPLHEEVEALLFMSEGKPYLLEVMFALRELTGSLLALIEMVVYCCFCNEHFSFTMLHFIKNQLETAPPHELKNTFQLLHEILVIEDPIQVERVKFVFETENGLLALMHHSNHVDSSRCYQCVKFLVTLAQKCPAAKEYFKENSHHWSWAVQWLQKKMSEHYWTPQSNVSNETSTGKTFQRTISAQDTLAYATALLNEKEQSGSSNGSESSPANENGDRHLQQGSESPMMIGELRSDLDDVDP
In short: as §1

USP25 = target: T3, USP25 (UniProt Q9UHP3)
T3 sequence (whole entry): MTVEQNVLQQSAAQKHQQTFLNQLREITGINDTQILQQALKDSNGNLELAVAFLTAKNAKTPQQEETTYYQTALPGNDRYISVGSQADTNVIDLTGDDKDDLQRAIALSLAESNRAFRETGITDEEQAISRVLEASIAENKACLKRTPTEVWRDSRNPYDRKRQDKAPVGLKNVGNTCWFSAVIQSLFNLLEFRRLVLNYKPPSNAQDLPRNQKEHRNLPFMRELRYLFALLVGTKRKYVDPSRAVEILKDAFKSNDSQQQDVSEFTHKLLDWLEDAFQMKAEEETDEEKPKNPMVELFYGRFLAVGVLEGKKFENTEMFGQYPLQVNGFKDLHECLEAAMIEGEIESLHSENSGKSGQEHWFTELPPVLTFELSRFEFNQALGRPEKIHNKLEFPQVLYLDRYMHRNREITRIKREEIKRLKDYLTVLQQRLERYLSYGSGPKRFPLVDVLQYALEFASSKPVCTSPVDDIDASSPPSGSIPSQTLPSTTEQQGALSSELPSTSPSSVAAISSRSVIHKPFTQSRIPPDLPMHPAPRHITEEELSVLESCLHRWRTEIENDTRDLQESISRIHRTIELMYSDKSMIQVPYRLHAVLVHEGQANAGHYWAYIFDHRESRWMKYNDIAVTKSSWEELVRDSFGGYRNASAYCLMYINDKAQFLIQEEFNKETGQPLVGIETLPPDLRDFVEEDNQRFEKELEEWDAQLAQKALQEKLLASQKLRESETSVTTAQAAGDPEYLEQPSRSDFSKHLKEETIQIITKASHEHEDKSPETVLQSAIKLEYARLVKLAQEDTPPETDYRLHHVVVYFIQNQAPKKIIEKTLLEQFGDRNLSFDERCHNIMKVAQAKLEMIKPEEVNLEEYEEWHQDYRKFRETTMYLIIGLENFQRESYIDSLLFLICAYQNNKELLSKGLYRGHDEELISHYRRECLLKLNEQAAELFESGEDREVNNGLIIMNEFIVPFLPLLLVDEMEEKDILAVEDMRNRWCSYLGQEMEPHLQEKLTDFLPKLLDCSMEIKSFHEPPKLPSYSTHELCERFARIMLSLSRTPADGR
In short: as §1

USP28 = target: T4, USP28 (UniProt Q96RU2)
T4 sequence (whole entry): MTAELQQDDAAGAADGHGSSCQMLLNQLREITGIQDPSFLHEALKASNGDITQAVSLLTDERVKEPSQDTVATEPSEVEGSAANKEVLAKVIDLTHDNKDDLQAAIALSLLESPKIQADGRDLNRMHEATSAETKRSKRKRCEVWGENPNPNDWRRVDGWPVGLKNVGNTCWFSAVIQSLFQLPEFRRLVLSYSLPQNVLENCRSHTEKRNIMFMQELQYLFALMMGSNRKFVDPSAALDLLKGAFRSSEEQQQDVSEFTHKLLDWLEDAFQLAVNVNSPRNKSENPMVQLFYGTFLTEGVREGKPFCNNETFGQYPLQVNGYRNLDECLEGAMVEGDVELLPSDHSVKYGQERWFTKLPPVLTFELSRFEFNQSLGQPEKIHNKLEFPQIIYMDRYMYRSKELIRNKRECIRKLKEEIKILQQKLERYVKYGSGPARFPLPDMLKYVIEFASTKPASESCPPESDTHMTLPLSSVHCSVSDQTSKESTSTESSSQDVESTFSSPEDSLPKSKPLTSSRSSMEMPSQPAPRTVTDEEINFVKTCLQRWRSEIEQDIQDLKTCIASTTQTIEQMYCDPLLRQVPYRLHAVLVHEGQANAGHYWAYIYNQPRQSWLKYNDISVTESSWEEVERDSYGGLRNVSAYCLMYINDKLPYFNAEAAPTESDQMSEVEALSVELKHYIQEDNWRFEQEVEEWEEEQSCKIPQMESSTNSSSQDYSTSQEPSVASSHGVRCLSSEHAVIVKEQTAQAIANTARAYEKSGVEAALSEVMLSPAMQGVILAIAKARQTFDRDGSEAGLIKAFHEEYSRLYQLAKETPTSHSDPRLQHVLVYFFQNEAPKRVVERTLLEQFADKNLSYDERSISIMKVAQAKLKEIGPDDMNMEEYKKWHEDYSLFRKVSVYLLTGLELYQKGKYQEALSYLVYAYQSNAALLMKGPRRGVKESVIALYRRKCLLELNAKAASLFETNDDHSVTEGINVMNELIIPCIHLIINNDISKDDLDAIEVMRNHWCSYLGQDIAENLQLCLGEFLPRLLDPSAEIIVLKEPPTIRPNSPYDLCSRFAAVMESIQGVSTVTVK
In short: as §1

Measured: log2 ratio of Biotin-Ahx-Ub-VS probe labelling

Cl.O=C(CCl)N1CCn2cncc2C1
inactive: USP19 -0.443 | USP22 -0.0616 | USP24 -0.129 | USP25 -0.134 | USP28 -0.354
